# PMC7862700, “An all-to-all approach to the identification of sequence-specific readers for epigenetic DNA modifications on cytosine”
# What was measured:
# Assay in all cases: DAPPL (digital affinity profiling via proximity ligation, sequencing); 10 mM Tris-HCl pH 7.5, 50 mM NaCl, 1 mM DTT, 4% glycerol, room temperature, 30 min; GST-TFs on glutathione beads, 16-mer random dsDNA library, 0.1% formaldehyde crosslink after washing; high values mean tight binding
# FLI1 = target: T1, FLI1 (Homo sapiens, UniProt Q01543 1-452); settings: protein: recombinant; tags: N-terminal GST; dsDNA, one strand shown
# T1 sequence: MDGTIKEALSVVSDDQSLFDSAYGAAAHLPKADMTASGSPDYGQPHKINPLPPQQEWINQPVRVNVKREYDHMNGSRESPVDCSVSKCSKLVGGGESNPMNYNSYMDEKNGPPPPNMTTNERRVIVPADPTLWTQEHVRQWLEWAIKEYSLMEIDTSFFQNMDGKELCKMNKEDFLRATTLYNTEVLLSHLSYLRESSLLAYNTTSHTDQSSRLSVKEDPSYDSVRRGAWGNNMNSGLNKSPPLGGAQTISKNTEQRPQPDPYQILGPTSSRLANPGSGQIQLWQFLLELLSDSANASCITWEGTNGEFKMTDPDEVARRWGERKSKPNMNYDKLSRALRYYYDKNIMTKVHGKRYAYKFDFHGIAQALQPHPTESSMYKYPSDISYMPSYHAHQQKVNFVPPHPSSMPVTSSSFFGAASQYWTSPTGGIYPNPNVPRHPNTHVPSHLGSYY
# In short: (§1)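 A tag-only sample was pooled with DNA-barcoded human transcription factors that had been expressed in yeast as GST fusions and captured on glutathione beads. The pools were incubated for 30 min at room temperature with 200 nmole of a random double-stranded 16-mer DNA library in Tris/NaCl/DTT/glycerol buffer, then washed, crosslinked with 0.1% formaldehyde, proximity-ligated (BsaI/T4 ligase, 1 h, 37 °C), PCR-amplified and sequenced on an Illumina NextSeq500. Binding signal is each hexamer's read frequency for a factor divided by its frequency for the tag-only sample.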
# ELK1 = target: T2, ELK1 (Homo sapiens, UniProt P19419 1-428); settings: protein: recombinant; tags: N-terminal GST; dsDNA, one strand shown
# T2 sequence: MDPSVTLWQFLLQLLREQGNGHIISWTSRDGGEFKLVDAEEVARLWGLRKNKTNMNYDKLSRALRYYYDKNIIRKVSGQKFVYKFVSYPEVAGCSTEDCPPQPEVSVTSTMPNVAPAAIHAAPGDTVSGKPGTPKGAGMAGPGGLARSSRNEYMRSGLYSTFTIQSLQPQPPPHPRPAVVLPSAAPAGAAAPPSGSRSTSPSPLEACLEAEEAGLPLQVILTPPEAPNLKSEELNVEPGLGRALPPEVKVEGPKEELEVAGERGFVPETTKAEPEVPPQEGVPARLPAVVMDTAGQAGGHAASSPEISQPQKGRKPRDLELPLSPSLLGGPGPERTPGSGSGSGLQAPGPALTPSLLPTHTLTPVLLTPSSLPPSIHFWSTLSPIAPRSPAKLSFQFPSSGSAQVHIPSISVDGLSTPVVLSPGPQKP
# In short: as §1
# GABPA = target: T3, GABPA (Homo sapiens, UniProt Q06546 1-454); settings: protein: recombinant; tags: N-terminal GST; dsDNA, one strand shown
# T3 sequence: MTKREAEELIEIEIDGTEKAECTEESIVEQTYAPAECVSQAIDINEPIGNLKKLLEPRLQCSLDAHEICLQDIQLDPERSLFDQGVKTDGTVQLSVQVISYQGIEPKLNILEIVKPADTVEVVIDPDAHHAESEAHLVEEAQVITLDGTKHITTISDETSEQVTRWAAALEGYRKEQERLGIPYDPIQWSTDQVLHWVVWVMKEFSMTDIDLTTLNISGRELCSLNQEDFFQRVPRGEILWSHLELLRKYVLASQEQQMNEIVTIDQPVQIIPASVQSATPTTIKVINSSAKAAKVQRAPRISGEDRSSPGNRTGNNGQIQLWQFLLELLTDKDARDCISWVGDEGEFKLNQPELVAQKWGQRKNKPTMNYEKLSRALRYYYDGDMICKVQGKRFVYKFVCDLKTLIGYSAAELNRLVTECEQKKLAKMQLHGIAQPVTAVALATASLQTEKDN
# In short: as §1
# ERG = target: T4, ERG (Homo sapiens, UniProt P11308 1-479); settings: protein: recombinant; tags: N-terminal GST; dsDNA, one strand shown
# T4 sequence: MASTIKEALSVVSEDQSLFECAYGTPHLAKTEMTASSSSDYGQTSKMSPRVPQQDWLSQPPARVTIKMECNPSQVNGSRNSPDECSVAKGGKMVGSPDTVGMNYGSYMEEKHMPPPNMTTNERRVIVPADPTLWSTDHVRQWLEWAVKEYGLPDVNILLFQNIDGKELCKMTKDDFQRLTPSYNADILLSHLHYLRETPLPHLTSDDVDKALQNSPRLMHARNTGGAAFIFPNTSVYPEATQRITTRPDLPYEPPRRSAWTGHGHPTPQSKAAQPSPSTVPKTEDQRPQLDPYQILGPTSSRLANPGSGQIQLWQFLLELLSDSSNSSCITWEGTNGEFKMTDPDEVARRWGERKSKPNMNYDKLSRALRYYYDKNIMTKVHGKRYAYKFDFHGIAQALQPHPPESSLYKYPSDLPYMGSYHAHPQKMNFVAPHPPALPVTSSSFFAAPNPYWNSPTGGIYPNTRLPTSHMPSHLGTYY
# In short: as §1
# ELF1 = ELF1 (Homo sapiens, UniProt P32519 1-619); settings: protein: recombinant; tags: N-terminal GST; dsDNA, one strand shown
# In short: as §1
# EHF = target: T5, EHF (Homo sapiens, UniProt Q9NZC4 1-300); settings: protein: recombinant; tags: N-terminal GST; dsDNA, one strand shown
# T5 sequence: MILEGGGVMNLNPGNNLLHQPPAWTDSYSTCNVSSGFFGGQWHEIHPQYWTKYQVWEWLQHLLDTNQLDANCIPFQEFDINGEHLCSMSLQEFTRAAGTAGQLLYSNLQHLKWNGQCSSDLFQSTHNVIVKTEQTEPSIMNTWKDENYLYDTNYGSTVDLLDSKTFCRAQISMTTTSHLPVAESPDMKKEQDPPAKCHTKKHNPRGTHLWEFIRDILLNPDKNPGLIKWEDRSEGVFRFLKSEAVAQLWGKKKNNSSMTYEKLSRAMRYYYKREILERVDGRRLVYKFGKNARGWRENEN
# In short: as §1
# SPI1 = SPI1 (Homo sapiens, UniProt P17947 1-270); settings: protein: recombinant; tags: N-terminal GST; dsDNA, one strand shown
# In short: as §1
# SPIB = SPIB (Homo sapiens, UniProt Q01892 1-262); settings: protein: recombinant; tags: N-terminal GST; dsDNA, one strand shown
# In short: as §1
# ELK3 = target: T6, ELK3 (Homo sapiens, UniProt P41970 1-407); settings: protein: recombinant; tags: N-terminal GST; dsDNA, one strand shown
# T6 sequence: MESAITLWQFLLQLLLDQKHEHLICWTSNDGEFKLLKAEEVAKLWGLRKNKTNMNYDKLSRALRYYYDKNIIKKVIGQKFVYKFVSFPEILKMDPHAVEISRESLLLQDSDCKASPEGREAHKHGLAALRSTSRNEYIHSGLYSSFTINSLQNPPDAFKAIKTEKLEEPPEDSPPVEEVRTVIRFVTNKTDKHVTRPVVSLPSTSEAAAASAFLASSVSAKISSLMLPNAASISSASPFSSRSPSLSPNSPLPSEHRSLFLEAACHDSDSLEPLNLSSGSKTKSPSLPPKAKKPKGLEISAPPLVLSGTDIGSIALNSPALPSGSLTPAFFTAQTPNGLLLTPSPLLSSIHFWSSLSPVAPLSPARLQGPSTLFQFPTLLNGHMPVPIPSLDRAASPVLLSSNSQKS
# In short: as §1
# FEV = target: T7, FEV (Homo sapiens, UniProt Q99581 1-238); settings: protein: recombinant; tags: N-terminal GST; dsDNA, one strand shown
# T7 sequence: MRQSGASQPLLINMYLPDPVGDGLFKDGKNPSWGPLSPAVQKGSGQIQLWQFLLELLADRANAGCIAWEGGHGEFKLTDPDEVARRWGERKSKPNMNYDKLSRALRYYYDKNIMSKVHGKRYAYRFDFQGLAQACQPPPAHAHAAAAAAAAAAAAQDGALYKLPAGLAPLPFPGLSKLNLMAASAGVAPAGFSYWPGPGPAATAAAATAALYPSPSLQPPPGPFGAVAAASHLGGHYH
# In short: as §1
# ETV5 = ETV5 (Homo sapiens, UniProt P41161 1-510); settings: protein: recombinant; tags: N-terminal GST; dsDNA, one strand shown
# In short: as §1
# HSF1 = HSF1 (Homo sapiens, UniProt Q00613 1-529); settings: protein: recombinant; tags: N-terminal GST; chain copies: 3; dsDNA, one strand shown
# In short: as §1
# SPIC = target: T8, SPIC (Homo sapiens, UniProt Q8N5J4 1-248); settings: protein: recombinant; tags: N-terminal GST; dsDNA, one strand shown
# T8 sequence: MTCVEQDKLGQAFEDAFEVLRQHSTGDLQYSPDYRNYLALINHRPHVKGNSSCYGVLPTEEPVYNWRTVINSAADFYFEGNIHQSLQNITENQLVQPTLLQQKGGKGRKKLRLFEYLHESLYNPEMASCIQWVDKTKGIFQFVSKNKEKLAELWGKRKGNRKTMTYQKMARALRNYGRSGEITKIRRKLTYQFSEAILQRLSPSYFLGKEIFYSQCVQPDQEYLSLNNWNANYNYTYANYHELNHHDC
# In short: as §1
# ELF4 = ELF4 (Homo sapiens, UniProt Q99607 1-663); settings: protein: recombinant; tags: N-terminal GST; dsDNA, one strand shown
# In short: as §1
# ELK4 = target: T9, ELK4 (Homo sapiens, UniProt P28324-2 1-405); settings: protein: recombinant; tags: N-terminal GST; dsDNA, one strand shown
# T9 sequence: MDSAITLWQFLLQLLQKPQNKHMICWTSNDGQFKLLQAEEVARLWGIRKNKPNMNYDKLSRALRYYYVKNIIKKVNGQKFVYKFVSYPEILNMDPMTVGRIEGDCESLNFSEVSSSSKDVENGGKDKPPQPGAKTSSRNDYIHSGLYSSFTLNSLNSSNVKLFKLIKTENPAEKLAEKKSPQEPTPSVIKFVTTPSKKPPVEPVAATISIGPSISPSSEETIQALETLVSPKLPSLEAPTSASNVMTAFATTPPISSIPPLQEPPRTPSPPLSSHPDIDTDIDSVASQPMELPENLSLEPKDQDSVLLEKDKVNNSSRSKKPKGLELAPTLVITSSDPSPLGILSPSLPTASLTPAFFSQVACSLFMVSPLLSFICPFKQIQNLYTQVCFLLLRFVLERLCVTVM
# In short: as §1
# ETV2 = target: T10, ETV2 (Homo sapiens, UniProt O00321 1-342); settings: protein: recombinant; tags: N-terminal GST; dsDNA, one strand shown
# T10 sequence: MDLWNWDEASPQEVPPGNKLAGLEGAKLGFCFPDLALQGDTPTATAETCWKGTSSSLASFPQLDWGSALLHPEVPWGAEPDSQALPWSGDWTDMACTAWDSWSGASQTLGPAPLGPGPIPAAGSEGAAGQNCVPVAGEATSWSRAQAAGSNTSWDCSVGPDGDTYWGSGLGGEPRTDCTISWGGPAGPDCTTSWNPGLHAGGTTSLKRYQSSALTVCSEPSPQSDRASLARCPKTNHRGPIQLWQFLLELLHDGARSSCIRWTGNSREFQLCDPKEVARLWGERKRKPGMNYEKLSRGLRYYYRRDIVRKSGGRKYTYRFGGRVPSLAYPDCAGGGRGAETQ
# In short: as §1
# ELF3 = target: T11, ELF3 (Homo sapiens, UniProt P78545 1-371); settings: protein: recombinant; tags: N-terminal GST; dsDNA, one strand shown
# T11 sequence: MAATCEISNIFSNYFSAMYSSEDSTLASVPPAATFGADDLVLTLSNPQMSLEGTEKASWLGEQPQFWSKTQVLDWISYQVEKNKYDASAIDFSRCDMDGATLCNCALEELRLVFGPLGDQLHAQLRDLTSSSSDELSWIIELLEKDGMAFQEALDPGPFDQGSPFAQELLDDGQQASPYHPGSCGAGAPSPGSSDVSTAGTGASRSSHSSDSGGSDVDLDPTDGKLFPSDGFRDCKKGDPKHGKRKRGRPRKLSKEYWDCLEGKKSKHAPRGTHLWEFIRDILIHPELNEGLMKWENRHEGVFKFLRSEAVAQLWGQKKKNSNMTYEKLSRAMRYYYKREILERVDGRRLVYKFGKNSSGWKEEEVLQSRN
# In short: as §1
# ETV1 = ETV1 (Homo sapiens, UniProt P50549 1-477); settings: protein: recombinant; tags: N-terminal GST; dsDNA, one strand shown
# In short: as §1
# SPIB, sequence (Q01892 whole entry): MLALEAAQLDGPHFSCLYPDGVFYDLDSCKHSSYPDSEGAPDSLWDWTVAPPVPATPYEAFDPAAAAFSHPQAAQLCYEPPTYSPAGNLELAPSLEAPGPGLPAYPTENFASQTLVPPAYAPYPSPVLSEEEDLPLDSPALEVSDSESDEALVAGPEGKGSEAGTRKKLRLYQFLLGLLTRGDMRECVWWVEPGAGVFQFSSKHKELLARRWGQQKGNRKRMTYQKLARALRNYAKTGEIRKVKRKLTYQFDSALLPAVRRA
# ELF4, sequence (Q99607 whole entry): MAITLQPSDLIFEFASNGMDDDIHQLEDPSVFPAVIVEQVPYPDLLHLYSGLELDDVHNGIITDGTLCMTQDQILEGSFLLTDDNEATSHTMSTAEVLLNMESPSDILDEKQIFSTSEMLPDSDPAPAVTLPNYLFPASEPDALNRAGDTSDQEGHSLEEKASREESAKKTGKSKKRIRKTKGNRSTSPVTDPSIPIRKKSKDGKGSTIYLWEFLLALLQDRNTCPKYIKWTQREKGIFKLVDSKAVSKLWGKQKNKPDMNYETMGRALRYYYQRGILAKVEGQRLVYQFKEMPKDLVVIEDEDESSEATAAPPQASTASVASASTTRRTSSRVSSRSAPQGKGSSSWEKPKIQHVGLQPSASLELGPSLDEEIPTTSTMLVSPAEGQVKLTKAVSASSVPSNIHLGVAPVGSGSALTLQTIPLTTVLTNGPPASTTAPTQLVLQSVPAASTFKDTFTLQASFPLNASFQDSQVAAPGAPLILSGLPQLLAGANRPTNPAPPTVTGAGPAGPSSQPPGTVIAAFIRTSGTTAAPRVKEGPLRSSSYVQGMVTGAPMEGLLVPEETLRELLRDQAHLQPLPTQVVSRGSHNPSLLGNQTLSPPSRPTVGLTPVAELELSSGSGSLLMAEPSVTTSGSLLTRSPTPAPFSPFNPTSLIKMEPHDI
# ETV1, sequence (P50549 whole entry): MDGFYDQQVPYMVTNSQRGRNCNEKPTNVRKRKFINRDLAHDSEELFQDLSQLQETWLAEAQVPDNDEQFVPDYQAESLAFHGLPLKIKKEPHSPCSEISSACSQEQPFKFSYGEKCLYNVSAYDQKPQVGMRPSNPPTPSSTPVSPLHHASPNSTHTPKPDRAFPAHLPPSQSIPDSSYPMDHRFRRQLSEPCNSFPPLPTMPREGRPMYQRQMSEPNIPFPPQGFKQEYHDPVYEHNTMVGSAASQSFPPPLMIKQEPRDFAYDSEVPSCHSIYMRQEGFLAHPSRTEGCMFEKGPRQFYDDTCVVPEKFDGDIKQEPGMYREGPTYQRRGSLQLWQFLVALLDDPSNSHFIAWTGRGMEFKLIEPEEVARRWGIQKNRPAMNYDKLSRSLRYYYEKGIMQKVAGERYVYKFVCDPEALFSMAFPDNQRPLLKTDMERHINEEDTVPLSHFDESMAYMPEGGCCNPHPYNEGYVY
# HSF1, sequence (Q00613 whole entry): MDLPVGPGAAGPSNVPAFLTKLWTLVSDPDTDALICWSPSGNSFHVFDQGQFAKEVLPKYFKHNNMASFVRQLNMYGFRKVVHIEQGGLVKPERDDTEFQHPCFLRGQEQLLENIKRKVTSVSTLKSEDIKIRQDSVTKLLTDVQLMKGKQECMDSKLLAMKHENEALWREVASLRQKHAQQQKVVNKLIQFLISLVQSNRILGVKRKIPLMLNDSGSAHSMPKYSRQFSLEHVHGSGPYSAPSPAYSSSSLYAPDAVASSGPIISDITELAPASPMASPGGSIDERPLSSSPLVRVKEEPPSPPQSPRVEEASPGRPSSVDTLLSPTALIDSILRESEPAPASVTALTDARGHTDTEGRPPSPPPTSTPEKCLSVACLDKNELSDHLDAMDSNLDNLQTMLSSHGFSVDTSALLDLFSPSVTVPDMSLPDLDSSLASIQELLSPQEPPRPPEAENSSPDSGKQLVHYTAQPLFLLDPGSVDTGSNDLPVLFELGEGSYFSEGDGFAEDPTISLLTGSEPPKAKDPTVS
# ELF1, sequence (P32519 whole entry): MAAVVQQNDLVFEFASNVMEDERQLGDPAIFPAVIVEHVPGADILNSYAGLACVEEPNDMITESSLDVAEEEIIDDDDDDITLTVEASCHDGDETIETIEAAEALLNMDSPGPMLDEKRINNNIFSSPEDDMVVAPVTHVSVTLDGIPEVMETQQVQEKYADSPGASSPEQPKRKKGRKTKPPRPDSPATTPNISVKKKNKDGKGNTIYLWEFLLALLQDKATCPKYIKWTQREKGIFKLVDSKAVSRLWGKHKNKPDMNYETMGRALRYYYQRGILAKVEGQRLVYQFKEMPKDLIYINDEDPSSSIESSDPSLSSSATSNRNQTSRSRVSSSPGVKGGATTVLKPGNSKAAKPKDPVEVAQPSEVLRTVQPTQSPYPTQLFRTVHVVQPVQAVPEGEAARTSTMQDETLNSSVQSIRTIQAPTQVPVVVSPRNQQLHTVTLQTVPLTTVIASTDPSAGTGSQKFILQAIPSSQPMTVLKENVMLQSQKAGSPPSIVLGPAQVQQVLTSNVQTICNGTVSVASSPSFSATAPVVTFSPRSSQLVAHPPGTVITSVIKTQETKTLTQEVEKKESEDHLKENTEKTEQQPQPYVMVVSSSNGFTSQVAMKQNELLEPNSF
# ETV5, sequence (P41161 whole entry): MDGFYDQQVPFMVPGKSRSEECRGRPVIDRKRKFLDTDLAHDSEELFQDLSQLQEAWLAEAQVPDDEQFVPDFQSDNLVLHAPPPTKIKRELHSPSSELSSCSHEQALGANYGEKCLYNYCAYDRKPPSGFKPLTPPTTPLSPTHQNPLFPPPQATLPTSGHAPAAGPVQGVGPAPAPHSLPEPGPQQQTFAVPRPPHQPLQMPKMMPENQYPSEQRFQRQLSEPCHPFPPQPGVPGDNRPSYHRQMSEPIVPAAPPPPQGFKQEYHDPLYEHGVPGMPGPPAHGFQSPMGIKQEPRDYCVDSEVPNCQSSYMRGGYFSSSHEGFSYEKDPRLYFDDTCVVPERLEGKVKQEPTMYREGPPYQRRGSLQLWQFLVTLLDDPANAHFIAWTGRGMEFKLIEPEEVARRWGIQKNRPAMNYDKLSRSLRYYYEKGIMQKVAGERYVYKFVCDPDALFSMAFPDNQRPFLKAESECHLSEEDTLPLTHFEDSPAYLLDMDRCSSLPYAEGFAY
sequence,measurement,setting,value
CAATTG,binding signal,FLI1,"1.32 fold enrichment (6-mer frequency, TF over GST control)"
same,binding signal,ELK1,"1.19 fold enrichment (6-mer frequency, TF over GST control)"
same,binding signal,GABPA,"1.26 fold enrichment (6-mer frequency, TF over GST control)"
same,binding signal,ERG,"1.14 fold enrichment (6-mer frequency, TF over GST control)"
same,binding signal,ELF1,"1.28 fold enrichment (6-mer frequency, TF over GST control)"
same,binding signal,EHF,"1.27 fold enrichment (6-mer frequency, TF over GST control)"
same,binding signal,SPI1,"1.25 fold enrichment (6-mer frequency, TF over GST control)"
same,binding signal,SPIB,"1.16 fold enrichment (6-mer frequency, TF over GST control)"
same,binding signal,ELK3,"1.23 fold enrichment (6-mer frequency, TF over GST control)"
same,binding signal,FEV,"1.18 fold enrichment (6-mer frequency, TF over GST control)"
same,binding signal,ETV5,"1.2 fold enrichment (6-mer frequency, TF over GST control)"
same,binding signal,HSF1,"1.04 fold enrichment (6-mer frequency, TF over GST control)"
same,binding signal,SPIC,"1.28 fold enrichment (6-mer frequency, TF over GST control)"
same,binding signal,ELF4,"1.27 fold enrichment (6-mer frequency, TF over GST control)"
same,binding signal,ELK4,"1.04 fold enrichment (6-mer frequency, TF over GST control)"
same,binding signal,ETV2,"1.16 fold enrichment (6-mer frequency, TF over GST control)"
same,binding signal,ELF3,"1.32 fold enrichment (6-mer frequency, TF over GST control)"
same,binding signal,ETV1,"1.17 fold enrichment (6-mer frequency, TF over GST control)"
